The text below walks through data of PubChem BioAssay (NCI).

Common to all, as to assay: NCI-60 one-dose screen, 48 h (100 = growth as untreated, 0 = no growth, -100 = all killed)
The test system of test [1] is HCT-15 colon. The settings on record: 10 µM unless noted.
In test [2] the test system is HT29 colon. The settings on record: 10 µM unless noted.
The test system of test [3] is SNB-75 CNS. The note with it: 10 µM unless noted.
In test [4] the test system is SNB-19 CNS. The note with it: 10 µM unless noted.
The test system of test [5] is U251 CNS. The settings on record: 10 µM unless noted.
Test [6] deals with PC-3 prostate. The note with it: 10 µM unless noted.
Test [7] concerns SK-MEL-5 melanoma. The settings on record: 10 µM unless noted.
For test [8], the system named is UACC-62 melanoma. The settings on record: 10 µM unless noted.
The test system of test [9] is LOX IMVI melanoma. The note with it: 10 µM unless noted.
In test [10] the test system is SK-MEL-28 melanoma. The settings on record: 10 µM unless noted.
In test [11] the test system is SK-MEL-2 melanoma. The note with it: 10 µM unless noted.
The subject of test [12] is EKVX NSCLC. The note with it: 10 µM unless noted.
Test [13] has as its system UO-31 renal. The note with it: 10 µM unless noted.
Test [14] deals with TK-10 renal. The note with it: 10 µM unless noted.
Test [15] deals with ACHN renal. The note with it: 10 µM unless noted.
In test [16] the test system is CAKI-1 renal. The note with it: 10 µM.
Test [17] has as its system A498 renal. The note with it: 10 µM unless noted.
Test [18] concerns CCRF-CEM leukemia. The settings on record: 10 µM unless noted.
For test [19], the system named is MOLT-4 leukemia. The settings on record: 10 µM unless noted.
Test [20] has as its system SN12C renal. The settings on record: 10 µM unless noted.

This is part of a sample that, as a whole, favours compounds with a hit. Of some 83,000 tested, about 20% had one in any assay.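 Interpretation: 100, growth as untreated; towards 0, rising growth inhibition; 0, no net growth; 0 to -100, cell death. Compounds scoring below 10 were considered active.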 Unmarked numbers belong to inactive results. The source made the active and inactive calls.

Regarding `CNC(=O)c1cc(Oc2ccc3nc(NC(=O)c4ccc(CN5CCN(C)CC5)c(C(F)(F)F)c4)sc3c2)ccn1`, the growth in [1] is 8.89% (active); in test [2], 16.1%; in test [3], 55.1%; in [4], 75.9%; in test [5], 57.1%; in test [6], 47.3%. For the same compound, the growth in [7] is 31.4%; in [8], 56.3%; in [9], -28.2% (active); in [10], -38.1% (active); in test [11] it was 98.7%; in test [12] it was 59.3%. Further, the growth was 58.5% in test [13]; 104% in test [14]; 76.9% in [15]; 53.3% in [16]; 80.3% in test [17]; 49.9% in [18]. The growth in [19] is 39.2%.
On to `COc1ccccc1/C=C/C=N/NC1=NC2C(S1)N(C)C(=O)N2c1ccccc1` (configuration not stated), for which the growth in test [1] was 12.1%; in [2], 15.9%; in test [3], 18.3%; in test [4], 22.7%; in test [5], 23.5%; in [6], 26.9%. The growth was -12.6% (active) in test [7]; 33% in test [8]; -0.484% (active) in test [9]; 60.3% in [10]; 67.6% in [11]; 39.4% in [12]. Further, the growth in test [20] is 20.6%; in test [13], 35.9%; in test [14] it was 68.6%; in test [15] it was 24.7%; in test [16] it was 46.4%; in test [18], 14.3%. Further, the growth in test [19] is 4.1% (active).
As to `O=C(NCCCNc1cc(-c2cn(-c3ccccc3)nc2-c2cccc(O)c2)ccn1)Nc1ccc(F)cc1`, the growth in test [1] is -11.7% (active); in [2], 3.6% (active); in test [3] it was 6.84% (active); in [4] it was 26.9%; in [5], 3.22% (active); in [6], 16%. For the same compound, the growth in test [7] was -55% (active); in test [8], 8.05% (active); in [9], 6.07% (active); in test [10], -61.3% (active); in [11] it was -4.51% (active); in [12], 33.8%. Besides, the growth is 31.1% in test [20]; 6.93% (active) in [13]; 24.8% in test [15]; 12.8% in test [16]; -6.39% (active) in test [17]; 11% in [18]. Also, the growth in [19] is 4.57% (active).
Consider `C/C=C/[C@@H]1C=C[C@@H]2C[C@H](C)CC[C@H]2[C@]1(C)/C(O)=C1/C(=O)[C@H](CO)N(C)C1=O`, for which the growth was 39.4% in test [1]; 61.9% in test [2]; 75.5% in test [3]; 43.2% in [4]; 47% in [5]; 45.7% in test [6]. For the same compound, the growth in [7] was 52.4%; in [8], 46.9%; in test [9], 53.5%; in test [10], 63.2%; in test [11] it was 79.2%; in test [12] it was 55.6%. The growth was 45.8% in test [20]; 56.2% in test [13]; 67.7% in [14]; 73.7% in test [15]; 43.5% in test [17]; 40.4% in [18]. In addition, in test [19], the growth was 60.6%.
Regarding `COc1c([C@@H](CC(C)C)OC(C)=O)ccc2c1C(=O)OCc1cc(C)cc(O)c1O2`, the growth is 17.3% in test [1]; 13.5% in test [2]; 50.6% in test [3]; 36.3% in test [4]; 20.1% in test [5]; 29.8% in test [6]. The growth in test [7] is 8.29% (active); in [8], 31.3%; in [9], 27.5%; in [10], 59.1%; in test [11] it was 22.2%; in test [12], 37.6%. Besides, the growth is 27.8% in test [20]; 32.3% in [13]; 33.6% in [14]; 16.1% in test [15]; 61.5% in [17]; 31.4% in [18]. In addition, the growth in [19] was 21.3%.
With `O=c1[nH]c(CNc2ccc(NCc3c(-c4ccccc4)no[n+]3[O-])cc2)nc2c1cnn2-c1ccccc1`, the growth in [1] is 71.2%; in [2] it was 92%; in test [3] it was 76.1%; in test [4] it was 94%; in test [5], 85.5%; in test [6], 63.3%. Moreover, the growth in test [7] was 39%; in test [8] it was 52.5%; in test [9], 63.6%; in test [10], 85.3%; in test [11] it was 77.2%; in [12], 51.3%. Moreover, the growth is 55.9% in test [13]; 102% in test [14]; 70.4% in test [15]; 55.1% in test [16]; 57.9% in test [18]; 44% in [19].
Take `CN1CCN(c2ccc3c(C(N)=O)c(NC(=O)c4ccc(C(C)(C)C)cc4)sc3c2)CC1`: the growth was 16.4% in test [1]; 20.4% in test [2]; 81.6% in test [3]; 76.2% in test [4]; 59.1% in test [5]; 79.2% in test [6]. For the same compound, the growth in test [7] is 89.7%; in [8], 99.5%; in test [9], -53.3% (active); in test [10], 90%; in test [11] it was 97.4%; in test [12], 85.2%. For the same compound, the growth in test [20] was 90%; in test [13], 97.5%; in [14], 123%; in [15] it was 96.4%; in test [16], 100%; in test [18], 53.3%. The growth in test [19] was 41.9%.
